Experimental data as given in the supplement of paper PMC7411054.
Counter-ions that a name gives are not always drawn.

What was measured:
Conditions in all cases: treatment time: 24 h
[1] = system: A549-ACTB-RAB5A; assay: lowest phenotypically active concentration; higher = less potent
In short: (§1)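 After 24 h at 0.3, 1, 3 or 9 µM, with four wells per treatment, fifteen gene-edited A549, HepG2 and WPMY1 reporter lines carrying BFP, GFP and RFP/FusionRed were imaged live. Each well's live-cell features were expressed relative to solvent control wells. Deviation required ≥3 of 4 wells past the 95th percentile of control Euclidean distances, and reproducibility a median replicate Pearson correlation over the 95th percentile of non-replicates. Phenotypic activity rested on both.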

[2] = system: A549-CANX-COX4; assay: as above
In short: as §1

[3] = system: A549-GM130-SQSTM1; assay: as above
In short: as §1

[4] = system: A549-TP53BP1-CLTA; assay: as above
In short: as §1

[5] = system: A549-TUBA1B-RELA; assay: as above
In short: as §1

[6] = system: HepG2-GM130-SQSTM1; assay: as above
In short: as §1

[7] = system: A549-ACTB-RAB5A; assay: phenotypically active (imaging signature differs from DMSO and reproducible) at any of 0.3-9 uM (binary (1 = active, 0 = inactive)); higher = active
In short: as §1

[8] = system: A549-CANX-COX4; assay: as above
In short: as §1

[9] = system: A549-GM130-SQSTM1; assay: as above
In short: as §1

[10] = system: A549-TP53BP1-CLTA; assay: as above
In short: as §1

[11] = system: A549-TUBA1B-RELA; assay: as above
In short: as §1

[12] = system: HepG2-ACTB-RAB5A; assay: as above
In short: as §1

[13] = system: HepG2-CANX-COX4; assay: as above
In short: as §1

[14] = system: HepG2-GM130-SQSTM1; assay: as above
In short: as §1

[15] = system: HepG2-TP53BP1-CLTA; assay: as above
In short: as §1

[16] = system: HepG2-TUBA1B-RELA; assay: as above
In short: as §1

[17] = system: WPMY1-CANX-COX4; assay: as above
In short: as §1

[18] = system: WPMY1-GM130-SQSTM1; assay: as above
In short: as §1

[19] = system: WPMY1-TP53BP1-CLTA; assay: as above
In short: as §1

[20] = system: WPMY1-TUBA1B-RELA; assay: as above
In short: as §1

COc1cc(N2CCOCC2)ccc1Nc1ncc(Cl)c(Nc2ccccc2NS(C)(=O)=O)n1
active: phenotypically active [7] 1 | phenotypically active [8] 1 | phenotypically active [9] 1 | phenotypically active [10] 1 | phenotypically active [11] 1 | phenotypically active [12] 1 | phenotypically active [13] 1 | phenotypically active [14] 1 | phenotypically active [15] 1 | phenotypically active [16] 1 | phenotypically active [17] 1 | phenotypically active [18] 1 | phenotypically active [19] 1 | phenotypically active [20] 1
3 µM: lowest phenotypically active concentration [1] | lowest phenotypically active concentration [2] | lowest phenotypically active concentration [3] | lowest phenotypically active concentration [4] | lowest phenotypically active concentration [5] | lowest phenotypically active concentration [6]

O=C(Nc1ccc(-c2ccnc(Nc3ccc(N4CCOCC4)cc3)n2)cc1)[C@@H]1CCCN1
3 µM: lowest phenotypically active concentration [1] | lowest phenotypically active concentration [3] | lowest phenotypically active concentration [5] | lowest phenotypically active concentration [6]
active: phenotypically active [7] 1 | phenotypically active [8] 1 | phenotypically active [9] 1 | phenotypically active [10] 1 | phenotypically active [11] 1 | phenotypically active [12] 1 | phenotypically active [13] 1 | phenotypically active [14] 1 | phenotypically active [15] 1 | phenotypically active [16] 1 | phenotypically active [17] 1 | phenotypically active [18] 1 | phenotypically active [19] 1 | phenotypically active [20] 1
9 µM: lowest phenotypically active concentration [2] | lowest phenotypically active concentration [4]

CC[C@@H]1C(=O)N(C)c2cnc(Nc3ccc(C(=O)NC4CCN(C)CC4)cc3OC)nc2N1C1CCCC1
≤ 0.3 µM: lowest phenotypically active concentration [1] | lowest phenotypically active concentration [2] | lowest phenotypically active concentration [4] | lowest phenotypically active concentration [5] | lowest phenotypically active concentration [6]
1 µM: lowest phenotypically active concentration [3]
active: phenotypically active [7] 1 | phenotypically active [8] 1 | phenotypically active [9] 1 | phenotypically active [10] 1 | phenotypically active [11] 1 | phenotypically active [12] 1 | phenotypically active [13] 1 | phenotypically active [14] 1 | phenotypically active [15] 1 | phenotypically active [16] 1 | phenotypically active [17] 1 | phenotypically active [18] 1 | phenotypically active [19] 1 | phenotypically active [20] 1

CC(C)NCCCn1c(Sc2cc3c(cc2I)OCO3)nc2c(N)ncnc21
≤ 0.3 µM: lowest phenotypically active concentration [1] | lowest phenotypically active concentration [2] | lowest phenotypically active concentration [3] | lowest phenotypically active concentration [4] | lowest phenotypically active concentration [5] | lowest phenotypically active concentration [6]
active: phenotypically active [7] 1 | phenotypically active [8] 1 | phenotypically active [9] 1 | phenotypically active [10] 1 | phenotypically active [11] 1 | phenotypically active [12] 1 | phenotypically active [13] 1 | phenotypically active [14] 1 | phenotypically active [15] 1 | phenotypically active [16] 1 | phenotypically active [17] 1 | phenotypically active [18] 1 | phenotypically active [19] 1 | phenotypically active [20] 1

O=C(Nc1cccc(Cl)c1)Nc1ncc(CCNc2ncnc3ccsc23)s1 [SNS 314 mesylate]
active: phenotypically active [7] 1 | phenotypically active [8] 1 | phenotypically active [9] 1 | phenotypically active [10] 1 | phenotypically active [11] 1 | phenotypically active [12] 1 | phenotypically active [13] 1 | phenotypically active [14] 1 | phenotypically active [15] 1 | phenotypically active [16] 1 | phenotypically active [17] 1 | phenotypically active [18] 1 | phenotypically active [19] 1 | phenotypically active [20] 1
≤ 0.3 µM: lowest phenotypically active concentration [1] | lowest phenotypically active concentration [2] | lowest phenotypically active concentration [3] | lowest phenotypically active concentration [4] | lowest phenotypically active concentration [5] | lowest phenotypically active concentration [6]

Cc1c(C(=O)N2CCOc3ccc(-c4ccc(N)nc4)cc3C2)ccc(S(C)(=O)=O)c1F
3 µM: lowest phenotypically active concentration [2] | lowest phenotypically active concentration [3] | lowest phenotypically active concentration [4] | lowest phenotypically active concentration [6]
active: phenotypically active [7] 1 | phenotypically active [8] 1 | phenotypically active [9] 1 | phenotypically active [10] 1 | phenotypically active [11] 1 | phenotypically active [12] 1 | phenotypically active [13] 1 | phenotypically active [14] 1 | phenotypically active [15] 1 | phenotypically active [16] 1 | phenotypically active [17] 1 | phenotypically active [18] 1 | phenotypically active [19] 1 | phenotypically active [20] 1
1 µM: lowest phenotypically active concentration [1] | lowest phenotypically active concentration [5]

NC1(C(=O)N[C@@H](CCO)c2ccc(Cl)cc2)CCN(c2ncnc3[nH]ccc23)CC1
≤ 0.3 µM: lowest phenotypically active concentration [1]
1 µM: lowest phenotypically active concentration [2] | lowest phenotypically active concentration [3] | lowest phenotypically active concentration [4] | lowest phenotypically active concentration [6]
active: phenotypically active [7] 1 | phenotypically active [8] 1 | phenotypically active [9] 1 | phenotypically active [10] 1 | phenotypically active [11] 1 | phenotypically active [12] 1 | phenotypically active [13] 1 | phenotypically active [14] 1 | phenotypically active [15] 1 | phenotypically active [16] 1 | phenotypically active [17] 1 | phenotypically active [18] 1 | phenotypically active [19] 1 | phenotypically active [20] 1
3 µM: lowest phenotypically active concentration [5]

CCC1(O)CC2CN(CCc3c([nH]c4ccccc34)C(C(=O)OC)(c3cc4c(cc3OC)N(C)C3C(O)(C(=O)OC)C(OC(C)=O)C5(CC)C=CCN6CCC43C65)C2)C1 (stereo not given) [Vinblastine sulfate]
≤ 0.3 µM: lowest phenotypically active concentration [1] | lowest phenotypically active concentration [2] | lowest phenotypically active concentration [3] | lowest phenotypically active concentration [4] | lowest phenotypically active concentration [5] | lowest phenotypically active concentration [6]
active: phenotypically active [7] 1 | phenotypically active [8] 1 | phenotypically active [9] 1 | phenotypically active [10] 1 | phenotypically active [11] 1 | phenotypically active [12] 1 | phenotypically active [13] 1 | phenotypically active [14] 1 | phenotypically active [15] 1 | phenotypically active [16] 1 | phenotypically active [17] 1 | phenotypically active [18] 1 | phenotypically active [19] 1 | phenotypically active [20] 1

CCCCc1oc2ccccc2c1C(=O)c1cc(I)c(OCCN(CC)CC)c(I)c1 [amiodarone]
9 µM: lowest phenotypically active concentration [2] | lowest phenotypically active concentration [3] | lowest phenotypically active concentration [4] | lowest phenotypically active concentration [6]
active: phenotypically active [7] 1 | phenotypically active [8] 1 | phenotypically active [9] 1 | phenotypically active [10] 1 | phenotypically active [11] 1 | phenotypically active [12] 1 | phenotypically active [13] 1 | phenotypically active [14] 1 | phenotypically active [15] 1 | phenotypically active [16] 1 | phenotypically active [17] 1 | phenotypically active [18] 1 | phenotypically active [19] 1 | phenotypically active [20] 1
3 µM: lowest phenotypically active concentration [1] | lowest phenotypically active concentration [5]

CC(C)n1c(/C=C/[C@@H](O)C[C@@H](O)CC(=O)O)c(-c2ccc(F)cc2)c2ccccc21.CC(C)n1c(/C=C/[C@H](O)C[C@H](O)CC(=O)O)c(-c2ccc(F)cc2)c2ccccc21 [Fluvastatin sodium]
9 µM: lowest phenotypically active concentration [2] | lowest phenotypically active concentration [4] | lowest phenotypically active concentration [5]
3 µM: lowest phenotypically active concentration [3]
≤ 0.3 µM: lowest phenotypically active concentration [1]
active: phenotypically active [7] 1 | phenotypically active [8] 1 | phenotypically active [9] 1 | phenotypically active [10] 1 | phenotypically active [11] 1 | phenotypically active [12] 1 | phenotypically active [13] 1 | phenotypically active [14] 1 | phenotypically active [15] 1 | phenotypically active [16] 1 | phenotypically active [17] 1 | phenotypically active [18] 1 | phenotypically active [19] 1 | phenotypically active [20] 1
1 µM: lowest phenotypically active concentration [6]

Cc1ccc(/C(=C/CN2CCCC2)c2cccc(/C=C/C(=O)O)n2)cc1 [acrivastine]
9 µM: lowest phenotypically active concentration [2] | lowest phenotypically active concentration [4]
3 µM: lowest phenotypically active concentration [3] | lowest phenotypically active concentration [6]
active: phenotypically active [7] 1 | phenotypically active [8] 1 | phenotypically active [9] 1 | phenotypically active [10] 1 | phenotypically active [11] 1 | phenotypically active [12] 1 | phenotypically active [13] 1 | phenotypically active [14] 1 | phenotypically active [15] 1 | phenotypically active [16] 1 | phenotypically active [17] 1 | phenotypically active [18] 1 | phenotypically active [19] 1 | phenotypically active [20] 1
1 µM: lowest phenotypically active concentration [1] | lowest phenotypically active concentration [5]
